In PubChem BioAssay AID463082 (The Scripps Research Institute Molecular Screening Center, 2010):
The campaign covered roughly 330,000 compounds. About 4,900 (1.5%) were called active.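 The calls were made as follows: active = inhibition above the mean inhibition across the screen plus 3 SD (cut at about 25% in these data); inactive = the rest.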 What follows is part of a selection rich in actives, with near analogues and random picks from the rest.

What follows are compounds tested against Platelet-activating factor acetylhydrolase (Homo sapiens) (UniProt Q13093) (assay: pPAFAH enzyme inhibitors, primary screen, biochemical, fluorescence polarization, human (AID 463082;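 also: inhibitors block binding of the rhodamine activity-based probe so polarization drops; 0% = enzyme with DMSO and 100% = wells lacking pPAFAH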)). Details: recombinant pPAFAH, FP-rhodamine probe fluorescence polarization; at 3.39 µM; stronger effect = higher value.
Platelet-activating factor acetylhydrolase (Homo sapiens), sequence (Q13093 whole entry, looked up): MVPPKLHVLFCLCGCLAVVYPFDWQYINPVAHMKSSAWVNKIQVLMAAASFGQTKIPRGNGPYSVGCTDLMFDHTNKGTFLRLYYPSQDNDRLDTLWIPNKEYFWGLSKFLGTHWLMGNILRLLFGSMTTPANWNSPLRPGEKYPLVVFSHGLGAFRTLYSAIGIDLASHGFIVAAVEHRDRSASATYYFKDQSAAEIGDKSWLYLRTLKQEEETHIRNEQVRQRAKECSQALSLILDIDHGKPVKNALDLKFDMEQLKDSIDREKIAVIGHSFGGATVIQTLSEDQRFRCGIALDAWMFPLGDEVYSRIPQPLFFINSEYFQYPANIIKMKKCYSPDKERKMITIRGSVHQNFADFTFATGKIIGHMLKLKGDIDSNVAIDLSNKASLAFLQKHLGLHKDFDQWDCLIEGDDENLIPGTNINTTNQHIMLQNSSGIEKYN

Question: How did the inhibition turn out when `Cc1ccc(N2NC(=O)/C(=C/C=C/c3ccco3)C2=O)cc1C` was run?
Answer: 21.3% (inactive)

Question: Which inhibition does the source give for `COC(=O)c1cccc(N(C(=O)c2ccco2)C(C(=O)NC2CCCC2)c2ccco2)c1` (stereo unspecified) here?
Answer: -7.26% (inactive)

Question: For `CN(C)S(=O)(=O)c1ccc(N2CCCC2)c(C(=O)Nc2cccc(F)c2)c1`, which inhibition is on record?
Answer: -2.43% (inactive)

Question: How did the inhibition turn out when `O=c1nc2s/c(=C\c3ccco3)c(=O)n2nc1Cc1ccccc1` was run?
Answer: 25.7% (active)

Question: Which inhibition does the source give for `Cc1ccc(S(=O)(=O)N2CCN(CC(=O)N/N=C/c3cc([N+](=O)[O-])ccc3Cl)CC2)cc1` here?
Answer: 3.66% (inactive)

Question: `Cc1ccc(C2SCC(=O)N2c2ccccc2)cc1` (stereo unspecified) was tested. Which inhibition did it give?
Answer: 2.44% (inactive)

Question: `CCOC(=O)CNC(=O)/C(=C\c1ccc(F)cc1)NC(=O)c1ccccc1` was tested. Which inhibition did it give?
Answer: -2.32% (inactive)

Question: How did the inhibition turn out when `CC(=O)Nc1ccc(S(=O)(=O)Nc2ccc(-c3ccc4nnc(C)n4n3)cc2)cc1` was run?
Answer: 3.56% (inactive)

Question: How did the inhibition turn out when `CCN1CCN(C(=O)CCN2C(=O)c3ccccc3C2=O)CC1` was run?
Answer: -1.23% (inactive)

Question: `CCN(CC)C(=O)[C@H]1CC(CC(=O)NCc2ccco2)C(=O)N2CCc3c([nH]c4ccccc34)[C@]12C` (stereo partly specified) was tested. Which inhibition did it give?
Answer: -0.35% (inactive)

Question: For `Cc1ccc(-n2c(C)cc(/C=C(\C#N)C(=O)NCC3CCCO3)c2C)cc1` (stereo unspecified), which inhibition is on record?
Answer: 68.5% (active)

Question: `Cc1cc(C)c(C(=O)CSc2nc(C)cc(=O)[nH]2)c(C)c1` was tested. Which inhibition did it give?
Answer: 8.8% (inactive)

Question: Which inhibition does the source give for `Cc1cc(C)c(C2C3=C(Nc4c2c(C)nn4-c2ccccn2)c2ccccc2C3=O)c(C)c1` (stereo unspecified) here?
Answer: -8.35% (inactive)

Question: `COc1ccc(CC(=O)Nc2nc(-c3ccc(F)c(F)c3)cs2)cc1OC` was tested. Which inhibition did it give?
Answer: -1.93% (inactive)

Question: For `CCCCNC(=O)C(C)N(CCN(C)C)C(=O)CCCN1C(=O)NC(c2ccc(Cl)cc2)C(C(=O)OCc2ccccc2)=C1C` (stereo unspecified), which inhibition is on record?
Answer: 8.55% (inactive)

Question: `Cc1ccc(S(=O)(=O)N2CCN(C(=O)COC(=O)c3c(C)cc(C)cc3C)CC2)c(C)c1` was tested. Which inhibition did it give?
Answer: 0.75% (inactive)

Question: How did the inhibition turn out when `O=C(COC(=O)c1ccc(Oc2ccccc2)cc1)Nc1nnc(-c2ccccc2)o1` was run?
Answer: 25% (active)

Question: `CCOc1ccc(S(=O)(=O)Nc2ccc(C(=O)NCCCN3CCCC3=O)cc2)cc1` was tested. Which inhibition did it give?
Answer: -4.42% (inactive)

Question: `CC(Oc1ccc(Br)cc1)C(=O)NCC(c1ccco1)N1CCCCC1` (stereo unspecified) was tested. Which inhibition did it give?
Answer: 1.84% (inactive)

Question: How did the inhibition turn out when `O=C(COC(=O)c1ccccc1F)Nc1cc(S(=O)(=O)N2CCOCC2)ccc1N1CCCC1` was run?
Answer: 5.42% (inactive)

Question: `CCCn1nc(C(=O)OCc2nc(N)nc(Nc3ccccc3C)n2)c2ccccc2c1=O` was tested. Which inhibition did it give?
Answer: -2.36% (inactive)

Question: With `CC(=O)Nc1ccc(S(=O)(=O)N2CCN(C(=O)c3ccccc3F)CC2)cc1` as the compound, how does the inhibition read?
Answer: -5.31% (inactive)

Question: Which inhibition does the source give for `CC(Oc1cc2oc(=O)c3c(c2cc1Cl)CCCC3)C(=O)NCc1ccncc1` (stereo unspecified) here?
Answer: 7.32% (inactive)

Question: With `CC(=O)N1CCN(c2ccc(NCc3ccc(C(C)C)cc3)cc2)CC1` as the compound, how does the inhibition read?
Answer: 30.8% (active)

Question: For `CCCc1cc(=O)[nH]c(SCC(=O)c2cc(C)n(CCC)c2C)n1`, which inhibition is on record?
Answer: 25.1% (active)

Question: `CCc1ccc(CN2C(=O)c3ccccc3C2C(=O)NCC2CCCO2)cc1` (stereo unspecified) was tested. Which inhibition did it give?
Answer: 7.1% (inactive)

Question: With `CN(Cc1cccs1)C(=O)CN1C(=O)c2ccccc2S1(=O)=O` as the compound, how does the inhibition read?
Answer: 4.08% (inactive)

Question: With `Cc1cc(NC(=O)CSC2=NS(=O)(=O)c3cc(Cl)ccc3N2)no1` as the compound, how does the inhibition read?
Answer: -4.37% (inactive)

Question: For `N#Cc1c(N2CCCCC2)nc(N)c2c(N)nc(SCC(=O)O)cc12`, which inhibition is on record?
Answer: 27.8% (active)

Question: For `COc1ccc(-c2csc3ncnc(N4CCN(S(=O)(=O)c5cccc(F)c5)CC4)c23)cc1`, which inhibition is on record?
Answer: 3.15% (inactive)

Question: `Cc1ccc(S(=O)(=O)Oc2ccc(/C=N/NC(=O)c3c(Cl)cnn3C)cc2)cc1` was tested. Which inhibition did it give?
Answer: 4.46% (inactive)

Question: `O=C(Nc1cccn(Cc2c(Cl)cccc2Cl)c1=O)c1ccc(Cl)cc1` was tested. Which inhibition did it give?
Answer: -3.34% (inactive)

Question: For `NS(=O)(=O)c1ccccc1NC(=O)c1c(O)c2ccccc2[nH]c1=O`, which inhibition is on record?
Answer: -4.47% (inactive)

Question: `CN(C(=O)COC(=O)c1cc(-c2ccco2)nc2ccccc12)C1CCS(=O)(=O)C1` (stereo unspecified) was tested. Which inhibition did it give?
Answer: 30.1% (active)

Question: Which inhibition does the source give for `Cc1ccc(C)c(NS(=O)(=O)c2ccc(OCC(=O)NCc3cccnc3)cc2)c1` here?
Answer: 26.4% (active)

Question: For `CCN(CCCNC(=O)CCn1c(=O)[nH]c2ccsc2c1=O)c1ccccc1`, which inhibition is on record?
Answer: 4.5% (inactive)

Question: Which inhibition does the source give for `Cc1nn(C(C)CC(=O)O)c(C)c1C` (stereo unspecified) here?
Answer: 1.08% (inactive)

Question: `Cc1cc(C)c(-c2c(O)c3ccccc3n(C)c2=O)c(C)c1` was tested. Which inhibition did it give?
Answer: -0.19% (inactive)

Question: For `Cc1ccsc1/C=N/Nc1ccc(Cl)nn1`, which inhibition is on record?
Answer: 8.65% (inactive)

Question: For `O=C(Nc1ccc(C(F)(F)F)cc1)c1cccc(-n2cnnn2)c1`, which inhibition is on record?
Answer: -6.56% (inactive)

Question: `Cc1ccc2c(c1)nnc1nnc(SCC(=O)O)n12` was tested. Which inhibition did it give?
Answer: 2.74% (inactive)

Question: How did the inhibition turn out when `COc1cccc(/C=C2\Sc3ccc(C(=O)NCC4CCCO4)cc3N(C)C2=O)c1` (stereo unspecified) was run?
Answer: 8.27% (inactive)

Question: Which inhibition does the source give for `CCCCNS(=O)(=O)c1ccc2nc(SCC(=O)Nc3cc(C)cc(C)c3)[nH]c2c1` here?
Answer: -1.99% (inactive)

Question: For `CCC(C)N(C(=O)Cn1nc(C)c([N+](=O)[O-])c1C)C1CCS(=O)(=O)C1` (stereo unspecified), which inhibition is on record?
Answer: -1.29% (inactive)

Question: Which inhibition does the source give for `O=C1C=C(c2cccc(Cl)c2O)C[C@@H](c2ccc(F)cc2)C1` here?
Answer: 4.07% (inactive)

Question: `Cc1ccc(C(=O)O)cc1-c1ccc(/C=C2\SC(=O)N(CC(=O)Nc3ccc4c(c3)OCO4)C2=O)o1` was tested. Which inhibition did it give?
Answer: 30.2% (active)

Question: `O=C(Nc1ccc(Cl)cc1)C1c2cccc[n+]2CC(=O)N1Cc1ccc2c(c1)OCO2` (stereo unspecified) was tested. Which inhibition did it give?
Answer: 25.9% (active)

Question: How did the inhibition turn out when `Cc1cc(=O)oc2c1ccc1ccccc12` was run?
Answer: 1.01% (inactive)

Question: How did the inhibition turn out when `CC(=O)c1c(C)[nH]c(C(=O)COC(=O)c2cccc(S(=O)(=O)N(C)c3ccccc3)c2)c1C` was run?
Answer: -1.03% (inactive)

Question: With `COc1cc([N+](=O)[O-])ccc1NC(=O)COC(=O)CCOc1ccc(C)cc1` as the compound, how does the inhibition read?
Answer: 6.88% (inactive)

Question: `COc1cc(OC)cc(C(=O)NNC(=O)Cc2cccs2)c1` was tested. Which inhibition did it give?
Answer: 19.8% (inactive)

Question: Which inhibition does the source give for `O=C(Nc1nnc(SCc2ccccc2Cl)s1)c1cccc([N+](=O)[O-])c1` here?
Answer: 22.8% (inactive)

Question: Which inhibition does the source give for `O=C(O)c1ccc(N/N=C/c2cn(-c3ccccc3)nc2-c2cccs2)cc1` here?
Answer: 34% (active)

Question: With `COc1ccc(-c2csc(Cc3nc(O)cs3)n2)cc1` as the compound, how does the inhibition read?
Answer: 13% (inactive)

Question: For `O=C1Cc2cc(S(=O)(=O)Nc3cccc(F)c3)ccc2N1`, which inhibition is on record?
Answer: 24.4% (inactive)

Question: Which inhibition does the source give for `CCC(=O)Nc1ccccc1N1CCN(S(C)(=O)=O)CC1` here?
Answer: 1.48% (inactive)
